# Bioassay records from PubChem BioAssay.
# KB-V1 cytotox: qHTS assay for MDR1-selective chemotherapeutics: Primary screen using the drug-selected MDR subline cells KB-V1. KB-V1 MDR cells viability, CellTiter-Glo, 72 h. Potency, µM (top dose mostly 46.1 µM), hits mostly cytotoxic. actives 3.4% (n = 400,000); note: nearly all actives have a fitted effect of over 60% in size
#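 Compound-treated KB-V1 multidrug-resistant cells, 72 h, 37 degrees C; viability by CellTiter-Glo. Fitted qHTS curves give the values.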
# KB-3-1 tox: qHTS assay for MDR1-selective chemotherapeutics: Primary screen using the parental adenocarcinoma cell KB-3-1; KB-3-1 viability, CellTiter-Glo ATP luminescence, 72 h; Potency, µM (series often up to 46.1 µM), usual class: cytotoxic; actives 1.4% (n = 400,000); note: nearly all actives have a fitted effect of over 60% in size
#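 72 h, 37 °C compound treatment of KB-3-1 parental cells; CellTiter-Glo added, 10 min, luminescence read. Data corrected against DMSO-only plates and normalized before curve fitting.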
# HT1080 IDH1KD tx: qHTS for induction of synthetic lethality in tumor cells producing 2HG: qHTS for the HT-1080-IDH1KD cell line; actives 2% (n = 360,000); Potency, µM (series often up to 46.1 µM), most hits filed as cytotoxic; HT-1080 IDH1 knockdown viability, ATP luminescence, 48 h; AID 686971, 2013
#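 CellTiter-Glo luminescence after 48 h compound exposure at 37 degrees C of IDH1-knockdown HT-1080 cells in 5% FBS RPMI. %Activity scaled between DMSO wells and cell-free media wells, with curves fitted and assigned curve classes.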
# DT40 TDP1 CPT: qHTS for Inhibitors of human tyrosyl-DNA phosphodiesterase 1 (TDP1): qHTS in cells in presence of CPT; chicken DT40 Tdp1-/-;hTDP1 cells + 20 nM CPT, ATP luminescence, 48 h; actives 12% (n = 420,000); Potency, µM (highest dose often 46.2 µM), actives largely listed as inhibitors; note: nearly all actives have a fitted effect of over 55% in size
#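 Cell growth measured by CellTiter-Glo luminescence after a minimum 48 h, 37 C compound exposure with 20 nM CPT in Tdp1-knockout DT40 cells stably expressing hTDP1, seeded 400/well; qHTS titration format.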
# HT1080-NT tox: qHTS for induction of synthetic lethality in tumor cells producing 2HG: qHTS for the HT-1080-NT fibrosarcoma cell line; HT-1080-NT fibrosarcoma viability, CellTiter-Glo ATP luminescence, 48 h; actives 1.6% (n = 360,000); AID 686970, 2013; Potency, µM (highest dose often 46.1 µM), hits mostly cytotoxic;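 note: NT is the 2HG producing partner of a matched IDH1 knockdown line; nearly all actives have a fitted effect of over 55% in size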
#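 Luminescent CellTiter-Glo readout after 48 hours of compound exposure at 37 degrees C defined viability of HT-1080-NT cells. Activity was normalized to DMSO wells and cell-free media wells; concentration-response curves were fitted and assigned curve classes.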
# TDP1 cell noCPT: qHTS for Inhibitors of human tyrosyl-DNA phosphodiesterase 1 (TDP1): qHTS in cells in absence of CPT; DT40 Tdp1-/- hTDP1 cells, no CPT, ATP luminescence, 48 h; Potency, µM (titrated, usually from 46.2 µM), hits mostly inhibitors; actives 15% (n = 420,000); note: nearly all actives have a fitted effect of over 55% in size
#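 Camptothecin absent (DMSO only). Human TDP1-complemented DT40 knockout cells, 400 cells/well, 37 °C for minimum 48 hr; ATP measured via CellTiter-Glo, 30 min dark incubation, luminescence.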
# A number is an active result; – = inactive; ? = inconclusive; · = not tested or not shown; ! = not confirmed by another sample; [ ] = dose if it differs, or a comment. Shown are actives, neighbours in structure and some others; about 19% of the full set was active somewhere. Calls come from the whole dose curve; as a rule, active = well fitted curve in the direction sought with a large enough effect; inconclusive = small, poorly fitted or top-dose-only effect, or another doubt; inactive = no such curve, though single readings can be large; an effect the other way counts as inactive or inconclusive.
SMILES,KB-V1 cytotox,KB-3-1 tox,HT1080 IDH1KD tx,DT40 TDP1 CPT,HT1080-NT tox,TDP1 cell noCPT
COCCn1c(SCc2ccc(C(=O)OC)o2)nc2cc(Cl)ccc2c1=O,–,–,–,?,–,?
CO[C@H]1[C@H](NC(=O)c2ccsc2)c2ccccc2C12CCN(Cc1c(O)ccc3ccccc13)CC2,·,·,·,–,·,–
NC(=O)C1CCN(C2CC(=O)N(Cc3ccc(N4CCCC4=O)cc3)C2=O)CC1 (stereo not given),–,–,–,26µM,–,?
COc1cc(Cl)cc(C2NC(=O)NC(C)=C2C(C)=O)c1OCC(=O)O (stereo not given),–,–,–,–,–,–
Cc1noc(NS(=O)(=O)c2cccc3c(N(C)C)cccc23)c1C,·,·,·,–,·,–
CC(=O)c1ccc(N2C(=O)C3C(C2=O)C(C(=O)c2ccc(Cl)cc2)N2CCCC32)cc1 (stereo not given),?,?,?,8.2µM,16µM,10µM
Fc1c(-c2ccc3ncnc(NCc4cccs4)c3c2)ccc2c1OCO2,–,–,·,·,·,·
O=C(CN1CCN(Cc2ccccc2)CC1)Nc1ccc(Cl)cc1,–,–,–,–,–,–
COc1ccc(C(CNC(=O)c2oc3ccc(Cl)cc3c2C)N2CCCCC2)cc1 (stereo not given),–,–,–,16.4µM,–,23.1µM
O=c1ccc(-c2ccccc2)n[nH]1,?,–,–,–,–,–
C=C1C(=O)C=C[C@]2(C)C[C@@H]3OC(=O)[C@](C)(O)[C@H]3C[C@@H]12,?,?,?,1.8µM,?,1.3µM
CC(C)C[C@H]1COc2cccc(N3CCSCC3)c2S(=O)(=O)N1,–,–,–,–,–,?
COCCNc1nc(NCCNC(C)=O)c2sc(-c3ccccc3)cc2n1,–,–,?,?,?,?
O=C(Nc1ccc(Nc2ccncc2)cc1)c1ccc(Nc2ccnc3ccc([N+](=O)[O-])cc23)cc1[N+](=O)[O-],–,–,–,–,–,–
CC(C)(C)CC(C)(C)NC(=S)NC1CCN(Cc2ccccc2)CC1,5.2µM,?,–,5.2µM,–,4.6µM
Cc1cccc(N2CCN(S(=O)(=O)c3ccc4c(c3)CCCN4C(=O)C3CCC3)CC2)c1C,–,–,–,?,–,16µM
Cc1nc(NC(=O)c2ccco2)sc1-c1csc(Nc2ccc(Cl)cc2Cl)n1,?,–,?,23.1µM,?,14.6µM
N#Cc1c(SCc2c(Cl)cccc2Cl)nc(N)[nH]c1=S,?,–,–,?,–[9.24 µM],?
CC(=O)Nc1ccc(NC(=O)c2nc(S(=O)(=O)Cc3cccc(C)c3)ncc2Cl)cc1,?,5.2µM,5.8µM,0.058µM,9.2µM,0.046µM
c1coc(CNc2ncnc3nc[nH]c23)c1,–,–,–,–,–,–
Clc1ccc(C2=Nn3c(Cn4nnc5ccccc54)nnc3SC2)cc1,?,–,–,–,–,–
CCCCn1c(C2CC(=O)N(c3ccc(OCC)cc3)C2)nc2ccccc21 (stereo not given),–,–,·,21µM,·,?
CCOc1ccc(CNC(=O)c2cnc3c(C)cccn3c2=O)cc1,–,–,·,–,·,–
COc1ccc2nc(NC(=O)C3CCN(S(=O)(=O)c4cccc5nsnc45)CC3)sc2c1,1.6µM,?,?,15µM,–,?
O=C(CCS(=O)(=O)c1nc(-c2ccc3c(c2)OCO3)cc(C(F)(F)F)n1)Nc1ccc(F)c(Cl)c1,·,·,·,2.6µM,·,5.8µM
SMILES,KB-V1 cytotox,KB-3-1 tox,HT1080 IDH1KD tx,DT40 TDP1 CPT,HT1080-NT tox,TDP1 cell noCPT
C[n+]1ccc(/C=C/c2ccc(C=S)cc2)c2ccccc21,–,?,·,4µM,·,3.2µM
CN(C)c1cc(F)c(C=O)cc1F,–,–,·,–,·,–
FC(F)(F)c1nnc(-c2ccccc2)nc1Sc1ccccc1,–,–,?,15µM,?,10µM
C[C@H]1CN([C@@H](C)CO)S(=O)(=O)c2ccc(Br)cc2O[C@H]1CN(C)C(=O)c1cccc(F)c1,–,–,–,–,–,–
CN(c1ccccc1)S(=O)(=O)c1ccc(NC(=O)c2nc(S(C)(=O)=O)ncc2Cl)cc1,?,?,12µM,0.65µM,?,0.58µM
CC(C)NCC(O)c1cc(O)cc(O)c1 (stereo not given),–,–,–,–,–,–
CC(=O)Nc1cccc(NC(=O)CSc2nc(C3CC3)nc3ccccc23)c1,–,–,?,4.1µM,?,7.3µM
Clc1ccc(-c2c[n+](Cc3cccc(Cl)c3)c3n2CCC3)cc1,–,6.5µM,?,10µM,–,8.2µM
O=C1c2ccccc2C(=O)C1c1ccnc2ccccc12,–,–,–,5.8µM,–,13µM
COc1ccc([N+](=O)[O-])cc1NC(=O)c1ccc(-n2nc(C)cc2C)cc1,–,–,–,–,–,–
O=C(OCCN1CCOCC1)c1ccc(O)cc1,–,–,–,–,–,–
Clc1ccc(C[n+]2cc(-c3ccccc3)n3c2CCC3)cc1Cl,–,?,?,6.5µM,?,3.7µM
O=C(NCc1ccccc1)C1CCN(S(=O)(=O)c2ccc(N3CCCC3=O)cc2)CC1,–,–,–,–,–,21µM
O=C(O)c1ccc(N/N=C/C(Br)=C/c2ccccc2)cc1,–,–,?,5.8µM,–,7.31µM
O=C(NOC(=O)c1ccccc1)c1ccccc1,–,–,–,?,–,23.1µM
COc1ccccc1N(CC(=O)NC(C)(C)C)C(=O)Cn1nnc(-c2ccc(C)o2)n1,2.3µM,–,–,–,–,?
CCSc1nc2sc3c(c2c(=O)n1-c1ccc(C)cc1)CCCC3,·,·,·,?,·,8.2µM
Cc1ccc(CS(=O)Cc2ccc(C(=O)NCc3cccs3)o2)cc1 (stereo not given),–,–,–,–,–,–
O=c1oc(-c2ccc(Br)o2)nc2ccccc12,–,–,–,–,–,–
COCCn1c(SCC(=O)N2CCCc3ccccc32)nc2ccccc2c1=O,?,–,–,?,–,16.4µM
